Test systems include HCT-15 colon; HT29 colon; SNB-75 CNS; SNB-19 CNS; U251 CNS; PC-3 prostate; SK-MEL-5 melanoma; UACC-62 melanoma; LOX IMVI melanoma; SK-MEL-28 melanoma; SK-MEL-2 melanoma; EKVX NSCLC; SN12C renal; UO-31 renal; TK-10 renal; ACHN renal; CAKI-1 renal; A498 renal; CCRF-CEM leukemia; MOLT-4 leukemia.
Assay in all cases: NCI-60 one-dose screen, 48 h (100 = growth as untreated, 0 = no growth, -100 = all killed)
Holding throughout (conditions): 10 µM unless noted

This is an account of results in PubChem BioAssay (NCI).

About 83,000 compounds went through this panel and 20% of them were active in at least one assay; those are over-represented in the sample as a whole.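 The test compound was applied at a single concentration to cells in 96-well plates for 48 hours, and percent growth was recorded.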 A number with no mark means an inactive call. Activity calls are given as the source filed them. The calls were made as follows: active = growth percent below 10; inactive = the rest.

`O=C(CCN1CCCC1)c1ccc([N+](=O)[O-])cc1`: the growth was 100% in the test with HCT-15 colon; 101% in the test with HT29 colon; 84% with SNB-75 CNS; 116% in the test on SNB-19 CNS; 98.4% in the test on U251 CNS; 99.8% with PC-3 prostate. For the same molecule, the growth is 101% with SK-MEL-5 melanoma; 105% in the test with UACC-62 melanoma; 102% in the test on LOX IMVI melanoma; 104% in the test on SK-MEL-28 melanoma; 111% with SK-MEL-2 melanoma; 97.5% in the test with EKVX NSCLC. Also, the growth in the test with SN12C renal is 106%; with UO-31 renal it was 87.3%; in the test with TK-10 renal, 101%; with ACHN renal, 106%; in the test with CAKI-1 renal it was 97.3%; with A498 renal it was 92.9%. The growth in the test with CCRF-CEM leukemia is 103%; with MOLT-4 leukemia it was 113%.
Regarding `CC(C)(C)[Si](C)(C)OC1[C@@H](O[Si](C)(C)C(C)(C)C)[C@@H](CNC(=O)NC(=O)CCl)O[C@H]1n1cnc2c(NC(=O)Nc3ccccc3)ncnc21` (stereo not given in full), the growth is 37.5% in the test on HCT-15 colon; -48.1% (active) in the test with HT29 colon; -66.2% (active) in the test with SNB-75 CNS; 6.83% (active) in the test on SNB-19 CNS; -75.6% (active) in the test with U251 CNS; -36.2% (active) in the test with PC-3 prostate. For the same molecule, the growth was -87.7% (active) in the test with SK-MEL-5 melanoma; -61.5% (active) in the test with UACC-62 melanoma; -88.1% (active) with LOX IMVI melanoma; -79.5% (active) with SK-MEL-28 melanoma; 42.7% in the test on SK-MEL-2 melanoma; -40.4% (active) with EKVX NSCLC. Moreover, the growth with SN12C renal was -50.3% (active); in the test with UO-31 renal, -75% (active); in the test with TK-10 renal it was 105%; with ACHN renal, -68.6% (active); in the test on CAKI-1 renal, 37.9%; in the test on A498 renal, 43.5%. In addition, the growth was -37.9% (active) in the test on CCRF-CEM leukemia and -43.8% (active) in the test with MOLT-4 leukemia.
On to `CC(C)(C)c1cc(C=O)cc(C(C)(C)C)c1O`, for which the growth in the test with HCT-15 colon was 102%; in the test with HT29 colon, 102%; in the test with SNB-75 CNS, 83.6%; in the test with SNB-19 CNS, 101%; in the test on U251 CNS, 96.3%; in the test on PC-3 prostate, 87.6%. For the same molecule, the growth in the test on SK-MEL-5 melanoma was 92%; in the test with UACC-62 melanoma, 85.4%; in the test with LOX IMVI melanoma, 98.4%; in the test on SK-MEL-28 melanoma, 111%; in the test with SK-MEL-2 melanoma it was 96.2%; in the test with EKVX NSCLC it was 126%. The growth with SN12C renal was 104%; in the test with UO-31 renal it was 103%; in the test with TK-10 renal, 93.2%; in the test on ACHN renal, 105%; in the test with CAKI-1 renal, 113%; in the test with A498 renal, 105%. The growth in the test on CCRF-CEM leukemia is 14.3%; with MOLT-4 leukemia, 14.8%.
As to `N#C/C(=C\c1ccc([N+](=O)[O-])s1)c1nc2cc(Cl)ccc2s1`, the growth in the test on HCT-15 colon was -45.9% (active); in the test with HT29 colon it was 33.7%; in the test with SNB-75 CNS, 49.7%; in the test on SNB-19 CNS, 12.8%; with U251 CNS it was 1.57% (active); in the test on PC-3 prostate it was -0.522% (active). Moreover, the growth in the test on SK-MEL-5 melanoma was -94.4% (active); in the test with UACC-62 melanoma, 19.5%; with LOX IMVI melanoma it was -29.2% (active); in the test with SK-MEL-28 melanoma, 21.1%; in the test on SK-MEL-2 melanoma, -19.6% (active); in the test on EKVX NSCLC, 7.23% (active). In addition, the growth with SN12C renal was -27.5% (active); in the test on UO-31 renal, -15.8% (active); in the test with TK-10 renal, 34.8%; in the test on ACHN renal, -46.6% (active); in the test with CAKI-1 renal, 43.3%; in the test with A498 renal, 114%. The results for the growth in the test with CCRF-CEM leukemia and with MOLT-4 leukemia were 0.557% (active) and 8.53% (active), respectively.
Regarding `C=C(C)[C@@H]1CC[C@]2(C(=O)N[C@H](CO)Cc3ccccc3)CC[C@]3(C)[C@H](CC[C@@H]4[C@@]5(C)CCCNC(C)(C)[C@@H]5CC[C@]43C)[C@@H]12`, the growth in the test on HCT-15 colon is -82.3% (active); in the test with HT29 colon, -86.1% (active); in the test with SNB-75 CNS, -95.1% (active); with SNB-19 CNS, -88% (active); with U251 CNS it was -89.7% (active); with PC-3 prostate, -84.9% (active). Besides, the growth with SK-MEL-5 melanoma is -95.5% (active); with UACC-62 melanoma, -85.6% (active); with LOX IMVI melanoma, -86.2% (active); in the test with SK-MEL-28 melanoma, -92.3% (active); in the test with SK-MEL-2 melanoma, -92.5% (active); with EKVX NSCLC it was -84.1% (active). The growth is -83.3% (active) with SN12C renal; -92.6% (active) with UO-31 renal; -94.7% (active) in the test on TK-10 renal; -95.9% (active) in the test with ACHN renal; -93.5% (active) in the test with CAKI-1 renal; -97.9% (active) with A498 renal. The growth with CCRF-CEM leukemia was -46.7% (active); with MOLT-4 leukemia, -62.6% (active).
`O=C1/C=C/[C@@H](O)[C@@H]2C[C@@H](O)C[C@H]2/C=C/CCC[C@H](CCc2ccc3ncccc3c2)O1`: the growth in the test with HCT-15 colon is 6.02% (active); with HT29 colon, -19.6% (active); in the test with SNB-75 CNS it was 33.2%; in the test on SNB-19 CNS, 28.9%; in the test with U251 CNS it was 21.7%; in the test with PC-3 prostate, 18.3%. Moreover, the growth with SK-MEL-5 melanoma was -95.8% (active); in the test on UACC-62 melanoma, 4.66% (active); in the test on LOX IMVI melanoma it was -66.5% (active); in the test on SK-MEL-28 melanoma, -0.806% (active); in the test on SK-MEL-2 melanoma, -18.3% (active); in the test with EKVX NSCLC it was 3.05% (active). Further, the growth is 6.22% (active) in the test with SN12C renal; -0.158% (active) with UO-31 renal; -23.9% (active) in the test with TK-10 renal; 5.12% (active) in the test with ACHN renal; -10.2% (active) in the test with CAKI-1 renal; -36.4% (active) in the test with A498 renal. Further, the growth in the test on CCRF-CEM leukemia was 7.39% (active); in the test with MOLT-4 leukemia, -35.7% (active).
Turning to `N#C/C(=C\c1c(-c2ccccc2)[nH]c2ccccc12)C(=O)c1ccc(Cl)cc1`, the growth in the test with HCT-15 colon is 31.1%; in the test on HT29 colon it was 17.3%; in the test on SNB-75 CNS, -4.21% (active); in the test on SNB-19 CNS, 55.3%; in the test with U251 CNS it was 18.6%; with PC-3 prostate, 32.9%. Further, the growth in the test on SK-MEL-5 melanoma was 1.79% (active); in the test with UACC-62 melanoma, 28.6%; in the test on LOX IMVI melanoma, 44.4%; in the test with SK-MEL-28 melanoma it was 50.9%; in the test on SK-MEL-2 melanoma, 74.6%; in the test on EKVX NSCLC, 48.8%. Also, the growth is 66.7% in the test with SN12C renal; 47.3% with UO-31 renal; 68.3% in the test with TK-10 renal; 48.9% in the test on ACHN renal; 59.6% in the test with CAKI-1 renal; -3.53% (active) in the test on A498 renal. For the same molecule, the growth with CCRF-CEM leukemia is 2.19% (active); in the test with MOLT-4 leukemia, 45.9%.
Consider `COc1cc(NCCCCCNC(C)(C)C)c2ncccc2c1`, for which the growth was 91.2% in the test with HCT-15 colon; 85.9% with HT29 colon; 53.2% in the test on SNB-75 CNS; 91.7% in the test on SNB-19 CNS; 100% in the test with U251 CNS; 76.4% in the test with PC-3 prostate. In addition, the growth in the test on SK-MEL-5 melanoma was 100%; in the test on UACC-62 melanoma, 89.6%; in the test on LOX IMVI melanoma, 93.7%; in the test with SK-MEL-28 melanoma, 107%; with SK-MEL-2 melanoma, 113%; in the test with EKVX NSCLC it was 95.9%. The growth is 86.7% in the test with SN12C renal; 75.8% in the test on UO-31 renal; 95.7% in the test with TK-10 renal; 104% with ACHN renal; 78.7% in the test with CAKI-1 renal; 103% with A498 renal. The growth in the test with CCRF-CEM leukemia is 51.8%; in the test on MOLT-4 leukemia it was 105%.
